{"source": "PubChem BioAssay (NCATS)", "note": "Inconclusive results are not listed. Entries that show only a call come without a potency. Unmarked numbers belong to inactive results. Activity calls are given as the source filed them. The call rests on the fitted dose curve; in most records, active means well fitted inhibition curve with a large enough effect; inconclusive means small, poorly fitted or top-dose-only effect; inactive means flat fitted curve, though single readings scatter. Potency means the concentration at half of the fitted maximal effect."}
{"target": "Glutathione peroxidase 1 (Homo sapiens) (UniProt P07203)", "sequence (P07203 whole entry, looked up)": "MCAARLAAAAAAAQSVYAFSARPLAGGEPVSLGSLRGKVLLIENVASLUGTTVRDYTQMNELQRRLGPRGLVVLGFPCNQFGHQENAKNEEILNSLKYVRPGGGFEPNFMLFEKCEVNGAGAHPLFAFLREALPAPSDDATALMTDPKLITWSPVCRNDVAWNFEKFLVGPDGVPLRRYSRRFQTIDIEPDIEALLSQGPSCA", "assay": "Primary qHTS Assay for Inhibitors of Recombinant Selenoprotein Glutathione Peroxidase 1 (GPX1) (AID 1845191); further: nearly all actives have a fitted effect of over 65% in size", "conditions": "recombinant GPX1, GR-coupled NADPH fluorescence, 15 min; series mostly up to 48.8 µM", "description": "Assay Provider: Elias S.J. Arner MD PhD.\nDepartment of Medical Biochemistry and Biophysics\nKarolinska Institutet, Solna, Stockholm, Sweden\nSelenoprotein glutathione peroxidases (GPX), like the ubiquitously expressed GPX1 and the ferroptosis modulator GPX4, enact their antioxidant activities by reducing hydroperoxides using glutathione. […] GPX1 and GPX4 inhibitors have thus shown promise as anti-cancer agents. Existing inhibitors are often promiscuous, or modulate GPX activity only indirectly, so novel direct inhibitors identified through screening against GPX1 and GPX4 could be valuable. Here, we developed optimized glutathione reductase (GR)-coupled GPX assays for the biochemical high-throughput screen (HTS) of almost 12,000 compounds with known mechanisms of action. Initial hits were triaged using a GR counter-screen, assessed for isoform specificity using a separate GPX2 assay, and were assessed for general selenocysteine-targeting activity using a thioredoxin reductase (TXNRD1) assay. With this suite of assays, we identified novel GPX1/GPX2- and GPX4-specific inhibitors and can here present a validated pipeline for future discovery research for selenoprotein-targeting agents.\nSEQUENCE No. (e.g., 1, 2, 3, etc.); […] (e.g., Cells, Incubation, Reagent, etc.); VALUE; DESCRIPTION.\n1; Reagent 1; 3 uL; GPx1 enzyme or no enzyme control in 1536-well, black, solid Greiner assay plate.\n2; Compound; 25 nL; Kalypsis pin tool (Wako USA) equipped with a 1536-well pin head.\n3; Incubation; 30 min; room temperature.\n4; Reagent 2; 1 uL; 10 nM GPX1, 1 mM GSH, 0.5 mM CHP, 0.5 mM NADPH, 100 nM GR, 0.01% BSA substrate\n5; Detection; Fluorescence; ViewLux microplate reader, excitation 340 nm and emission 450 nm.\n6; Incubation; 15 min; room temperature.\n7; Detection; Fluorescence; ViewLux microplate reader, excitation 340 nm and emission 450 nm.\nNOTES (numbers refer to Sequence numbers above)\n1. 3 uL of 16.66 nM GPX1 and 0.016% BSA in assay buffer (50 mM Tris-HCl, 2 mM EDTA (pH 7.5), 150 mM NaCl) was added to columns 3-48 of 1536-well assay plates using a BioRAPTR Flying Reagent Dispenser (Let's Go Robotics (LGR), Carlsbad, CA). A no-enzyme control (0.01% BSA in TES assay buffer) was added to columns 1-2.\n2. 25 nL of test compounds and DMSO controls were added to each well with a pin tool (Kalypsys).\n3. The assay plates were incubated for 30 minutes at room temperature.\n4. 1 uL of master mix (500 nM glutathione reductase (GR), 5 mM reduced glutathione (GSH), 2.5 mM NADPH in assay buffer) was added. 1 uL of cumene hydroperoxide (CHP) ([2.5 mM] in 50% EtOH) was then added within 5 minutes to initiate the reaction. Final concentrations were: 10 nM GPX1, 1 mM GSH, 0.5 mM CHP, 0.5 mM NADPH, 100 nM GR, 0.01% BSA.\n5. Initial fluorescence readout (t=0) at 340/450 nm was measured using a ViewLux multimodal detector (PerkinElmer, Waltham, MA).\n7. Endpoint fluorescence readout (t=15) at 340/450 nm was measured 15 min after room temperature incubation."}
{"compound": "CCCOC(=O)c1ccccc1", "Potency": "inactive"}
{"compound": "C=Cc1c(C)c2cc3[nH]c(cc4nc(cc5nc(cc1[nH]2)C(C)=C5CCC(=O)O)C(CCC(=O)O)=C4C)c(C)c3C=C", "Potency": "inactive"}
{"compound": "Nc1ccc(S(=O)(=O)Nc2nccs2)cc1", "Potency": "inactive"}
{"compound": "OC[C@H]1O[C@@H](O[C@@H]2[C@@H](CO)O[C@](O)(CO)[C@H]2O)[C@H](O)[C@@H](O)[C@H]1O", "Potency": "inactive"}
{"compound": "CC(C)(C)[C@]1(O)CCN2C[C@H]3c4ccccc4CCc4cccc(c43)[C@@H]2C1", "Potency": "inactive"}
{"compound": "CC(C)(O)c1ccccc1CC[C@@H](SCC1(CC(=O)O)CC1)c1cccc(/C=C/c2ccc3ccc(Cl)cc3n2)c1", "Potency": "inactive"}
{"compound": "CCCn1cnc2c1c(=O)n(CCCCC(C)=O)c(=O)n2C", "Potency": "inactive"}
{"compound": "O=C(O)COc1nn(Cc2ccccc2)c2ccccc12", "Potency": "inactive"}
{"compound": "COCCOC(=O)C1=C(C)NC(C)=C(C(=O)OC/C=C/c2ccccc2)C1c1cccc([N+](=O)[O-])c1", "note": "(stereo not given)", "Potency": "inactive"}
{"compound": "CCN(CC)CCNC(=O)c1cc(Cl)c(N)cc1OC", "Potency": "inactive"}
{"compound": "Nc1ccc(S(=O)(=O)Nc2ccc(Cl)nn2)cc1", "Potency": "inactive"}
{"compound": "NC(=O)c1ncn([C@@H]2O[C@H](CO)[C@@H](O)[C@H]2O)n1", "Potency": "inactive"}
{"compound": "COC(=O)C1=C(C)NC(C)=C(C(=O)OC)C1c1ccccc1[N+](=O)[O-]", "Potency": "inactive"}
{"compound": "O=C1c2c(O)cccc2Cc2cccc(O)c21", "Potency": "inactive"}
{"compound": "CCN(CC)CCOC(=O)C1(C2CCCCC2)CCCCC1", "Potency": "inactive"}
{"compound": "O=C(Oc1ccccc1C(=O)O)c1ccccc1O", "Potency": "inactive"}
{"compound": "CN1CCCCC1CCN1c2ccccc2Sc2ccc(S(C)=O)cc21", "note": "(stereo not given)", "Potency": "inactive"}
{"compound": "Cc1cc(N)c2ccccc2[n+]1CCCCCCCCCC[n+]1c(C)cc(N)c2ccccc21", "Potency": "inactive"}
{"compound": "O=C1Nc2ccc(Cl)cc2[C@@](C#CC2CC2)(C(F)(F)F)O1", "Potency": "inactive"}
{"compound": "CN1[C@@H]2CC(OC(=O)[C@H](CO)c3ccccc3)C[C@H]1[C@@H]1O[C@@H]12", "note": "(stereo not given in full)", "Potency": "inactive"}
{"compound": "CSc1ccc2c(c1)N(CCC1CCCCN1C)c1ccccc1S2", "note": "(stereo not given)", "Potency": "inactive"}
{"compound": "CNCCCC1c2ccccc2C=Cc2ccccc21", "Potency": "inactive"}
{"compound": "NC(N)=NCCC[C@H](N)C(=O)O", "Potency": "inactive"}
{"compound": "COc1ccc2cc1Oc1ccc(cc1)C[C@H]1c3c(cc4c(c3Oc3cc5c(cc3OC)CCN(C)[C@@H]5C2)OCO4)CCN1C", "Potency": "inactive"}
{"compound": "NCCNCCNCCN", "Potency": "inactive"}
{"compound": "Nc1cc(=O)[nH]c(N)n1", "Potency": "inactive"}
{"compound": "CSc1ccc2c(c1)C(N1CCN(C)CC1)Cc1ccccc1S2", "note": "(stereo not given)", "Potency": "inactive"}
{"compound": "Cn1c(=O)c2c(ncn2CC2OCCO2)n(C)c1=O", "Potency": "inactive"}
{"compound": "OCC(O)CN1CCN(c2ccccc2)CC1", "note": "(stereo not given)", "Potency": "inactive"}
{"compound": "C[C@@H]1C[C@H]2[C@@H]3C[C@H](F)C4=CC(=O)C=C[C@]4(C)[C@@]3(F)[C@@H](O)C[C@]2(C)[C@@]1(O)C(=O)CO", "Potency": "inactive"}
{"compound": "C[C@H](N)[C@H](O)c1cccc(O)c1", "Potency": "inactive"}
{"compound": "CCCCc1ncc(/C=C(\\Cc2cccs2)C(=O)O)n1Cc1ccc(C(=O)O)cc1", "Potency": "inactive"}
{"compound": "NCCNCCNCCNCCN", "outcome": "inactive [at 9.52 µM]"}
{"compound": "CC(C)(C)c1onc(OCP(=O)(O)O)c1CC(N)C(=O)O", "note": "(stereo not given)", "Potency": "inactive"}
{"compound": "C[C@@H]1CCN(C(=O)[C@H](CCCN=C(N)N)NS(=O)(=O)c2cccc3c2NC[C@H](C)C3)[C@@H](C(=O)O)C1", "Potency": "inactive"}
{"compound": "N[C@@H](CSSC[C@H](N)C(=O)O)C(=O)O", "activity, negative = inhibition": "-7.33% [at 0.4 µM]"}
{"compound": "Cc1ccc2nc(N)[nH]c(=O)c2c1Sc1ccncc1", "Potency": "inactive"}
{"compound": "CO/N=C(\\C(=O)N[C@@H]1C(=O)N2C(C(=O)O)=C(CSc3nc(=O)c(O)nn3C)CS[C@H]12)c1csc(N)n1", "Potency": "9.04 µM (active)"}
{"compound": "Cc1cccc(Nc2cc(Cl)nc(SCC(=O)O)n2)c1C", "Potency": "inactive"}
{"compound": "Cc1ncc(COP(=O)(O)O)c(C=O)c1O", "Potency": "inactive"}
